{"source": "PubChem BioAssay AID1445", "about": "(SRMLSC, 2008)", "note": "In all, about 220,000 compounds went through this assay and about 910 (0.41%) were called active. This is one part of a sample in which actives are shown more often than they occur.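 Rule for the calls: active = primary inhibition above the hit cutoff, then over 50% inhibition at one or more dose response concentrations (cut at about 23% in these data, passing the limit was not always enough); inconclusive = conflicting primary data, or primary hits not chosen for dose response; inactive = low primary inhibition, or under 50% at every dose.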 Results with a measured potency or affinity are listed apart.", "data": [{"molecular_target": "Aminopeptidase N (Plasmodium falciparum (isolate 3D7)) (UniProt O96935)", "sequence (O96935 whole entry, looked up)": "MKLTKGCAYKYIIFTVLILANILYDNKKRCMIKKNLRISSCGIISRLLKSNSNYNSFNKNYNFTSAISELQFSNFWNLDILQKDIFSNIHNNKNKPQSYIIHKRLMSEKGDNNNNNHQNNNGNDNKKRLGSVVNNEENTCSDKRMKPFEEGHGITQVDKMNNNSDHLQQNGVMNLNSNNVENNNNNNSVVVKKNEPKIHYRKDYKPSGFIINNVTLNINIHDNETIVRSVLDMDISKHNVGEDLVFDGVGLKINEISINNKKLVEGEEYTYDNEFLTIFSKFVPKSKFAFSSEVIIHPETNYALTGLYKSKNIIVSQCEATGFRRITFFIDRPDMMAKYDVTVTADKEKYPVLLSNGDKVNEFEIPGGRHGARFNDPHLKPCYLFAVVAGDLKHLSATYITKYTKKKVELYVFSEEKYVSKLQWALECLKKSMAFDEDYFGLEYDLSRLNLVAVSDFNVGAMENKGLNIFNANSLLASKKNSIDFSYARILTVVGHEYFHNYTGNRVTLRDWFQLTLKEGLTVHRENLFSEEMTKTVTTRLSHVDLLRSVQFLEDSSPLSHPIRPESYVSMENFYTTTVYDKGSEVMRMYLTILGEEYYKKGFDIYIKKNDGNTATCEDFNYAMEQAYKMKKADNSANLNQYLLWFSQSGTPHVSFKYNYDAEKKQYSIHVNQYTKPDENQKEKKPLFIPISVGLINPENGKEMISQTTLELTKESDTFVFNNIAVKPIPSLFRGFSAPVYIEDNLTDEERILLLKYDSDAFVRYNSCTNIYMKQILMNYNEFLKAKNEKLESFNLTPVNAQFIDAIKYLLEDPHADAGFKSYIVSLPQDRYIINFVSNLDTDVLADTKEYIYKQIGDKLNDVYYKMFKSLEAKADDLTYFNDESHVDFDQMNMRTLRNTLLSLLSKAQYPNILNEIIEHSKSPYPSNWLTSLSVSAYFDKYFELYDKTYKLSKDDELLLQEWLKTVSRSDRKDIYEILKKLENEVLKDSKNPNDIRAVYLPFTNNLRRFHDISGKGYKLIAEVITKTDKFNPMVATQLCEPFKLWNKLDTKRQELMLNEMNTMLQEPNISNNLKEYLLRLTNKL", "test": "malaria alanyl aminopeptidase activity blockers – biochemical, fluorogenic H-Leu-NHMec substrate, 1536-well (AID 1445);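 note: plate controls were DMSO full reaction for no effect and no enzyme background for full effect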", "conditions": "recombinant M1AAP, H-Leu-NHMec fluorogenic kinetic assay; at 30 µM, hits give high values unless noted", "values": [{"molecule": "COc1ccc(-n2c(Cc3cccn3C)nnc2SCC(=O)Nc2ccc(F)cc2)cc1", "inhibition": "12% (inactive)"}, {"molecule": "O=S(=O)(Nc1ccc2c(c1)OCCO2)c1cccs1", "inhibition": "-2.25% (inactive)"}, {"molecule": "O=C(Nc1ccc(N2CCN(C(=O)c3ccc(Cl)cc3)CC2)cc1)c1cccnc1", "inhibition": "3.47% (inactive)"}, {"molecule": "Cc1ccc2c(c1)-c1c(cnn1CC(=O)NC(C)CCc1ccco1)CO2", "note": "(stereo not given)", "inhibition": "25.2% (active)"}, {"molecule": "O=C(Nc1ccc2nc(-c3ccccn3)[nH]c2c1)C1CCCCC1", "inhibition": "-0.77% (inactive)"}, {"molecule": "CC(=O)Nc1ccc(/C=N/NC(=O)c2cc3cc(C)ccc3nc2C)cc1", "inhibition": "2.63% (inactive)"}, {"molecule": "CCOCCCNC(=O)CCC(=O)NNc1nc2ccccc2c2nc(C)nn12", "inhibition": "1.55% (inactive)"}, {"molecule": "O=C(O)CCCC(=O)Nc1ccc(Sc2ccc([N+](=O)[O-])cc2)cc1", "inhibition": "2.99% (inactive)"}, {"molecule": "COc1ccccc1-c1ccc(SCC(=O)NCCc2ccccc2)nn1", "inhibition": "10.8% (inactive)"}, {"molecule": "O=C(CSc1nnc(Nc2ccccc2)s1)NCCN1C(=O)CSC1=O", "inhibition": "0.85% (inactive)"}, {"molecule": "CC1=C(C#N)C(=O)NC(=O)/C1=C\\c1ccc(-c2ccc(C)cc2[N+](=O)[O-])o1", "inhibition": "20.8% (inactive)"}, {"molecule": "COc1ccc(-c2nn(-c3ccccc3)cc2/C=C/C(=O)OCC(=O)Nc2cccc(C#N)c2)cc1", "inhibition": "0.99% (inactive)"}, {"molecule": "O=c1c(Cc2ccc(Cl)cc2)c(O)ccn1Cc1ccccc1", "inhibition": "1.46% (inactive)"}, {"molecule": "CCS(=O)(=O)N1CCC(C(=O)NCc2cccc(OC)c2)CC1", "inhibition": "-2.58% (inactive)"}, {"molecule": "COc1ccc(C(=O)NC(=S)Nc2ccc(N3CCOCC3)c(Cl)c2)cc1[N+](=O)[O-]", "inhibition": "14.5% (inactive)"}, {"molecule": "CC(C)Nc1nc(NNc2nc(Cl)nc(NC(C)(C)C)n2)nc(NC(C)C)n1", "inhibition": "-3.65% (inactive)"}, {"molecule": "O=C(C1CCC1)N1CCN(Cc2ccccc2)CC1", "inhibition": "7.01% (inactive)"}, {"molecule": "O=c1c(-c2ccc3c(c2)OCCO3)coc2cc(O)cc(O)c12", "inhibition": "13.2% (inactive)"}, {"molecule": "Cc1ccc(-n2c(SCc3cn4ccsc4n3)nc3ccccc3c2=O)cc1", "inhibition": "25.9% (active)"}, {"molecule": "CCOC(=O)N1CCN(c2c(N3CCN(c4ccccc4F)CC3)c(=O)c2=O)CC1", "inhibition": "3.17% (inactive)"}, {"molecule": "O=C(Cc1ccccc1)NS(=O)(=O)c1ccc(N=NN2CCOCC2)cc1", "inhibition": "12.9% (inactive)"}, {"molecule": "Cc1ccc(S(=O)(=O)N2c3ccccc3CC2C)cc1", "note": "(stereo not given)", "inhibition": "2.44% (inactive)"}, {"molecule": "Cc1ccc(C)c2[nH]c(=O)c(C(c3nnnn3Cc3ccco3)N3CCc4ccccc4C3)cc12", "note": "(stereo not given)", "inhibition": "24.6% (active)"}, {"molecule": "COc1cccc(/C=C(\\CC(=O)O)c2nc3ccccc3s2)c1", "inhibition": "11.8% (inactive)"}, {"molecule": "O=C(NNc1c(Cl)cc(Cl)cc1Cl)c1cccc([N+](=O)[O-])c1", "inhibition": "0.41% (inactive)"}, {"molecule": "N/C(=N\\OC(=O)CCCOc1ccccc1)c1ccc(Br)cc1", "inhibition": "5.3% (inactive)"}, {"molecule": "CC(=O)c1sc(-c2ccc(F)cc2)cc1NS(=O)(=O)c1ccc(C)cc1", "inhibition": "0.65% (inactive)"}, {"molecule": "Cc1noc(NS(=O)(=O)c2ccc(NC(=O)CSc3ncccn3)cc2)c1C", "inhibition": "1.83% (inactive)"}, {"molecule": "CCOC(=O)C/C(C)=N\\Nc1nc(-c2ccccc2)cs1", "inhibition": "1.35% (inactive)"}, {"molecule": "CCN(CC)Cc1oc(CO)cc(=O)c1O", "inhibition": "5.8% (inactive)"}, {"molecule": "CCCN(CCC)C1CC(=O)N(Cc2ccccc2)C1=O", "note": "(stereo not given)", "inhibition": "4.78% (inactive)"}, {"molecule": "CC(=O)NN1C(=O)/C(=C\\c2ccccc2)SC1=S", "inhibition": "12.8% (inactive)"}, {"molecule": "O=C(CCc1ccc(S(=O)(=O)NCc2ccccc2)cc1)NCc1cccnc1", "inhibition": "6.09% (inactive)"}, {"molecule": "CN(C)CCNc1oc(/C=C/c2ccccc2)nc1C#N", "inhibition": "20.7% (inactive)"}, {"molecule": "CCCn1cc(S(=O)(=O)CC(=O)N2CCc3ccccc32)c2ccccc21", "inhibition": "-2.1% (inactive)"}, {"molecule": "N=c1c(C(=O)NC2CCCC2)cc2c(=O)n3ccccc3nc2n1CCN1CCOCC1", "inhibition": "12.5% (inactive)"}, {"molecule": "COC(=O)c1c(N2C(=O)Nc3ccccc3N2O)sc2c1CCCC2", "inhibition": "9.84% (inactive)"}, {"molecule": "O=C(Cc1ccc(-c2ccccc2)cc1)NCc1ccccc1", "inhibition": "-0.4% (inactive)"}, {"molecule": "COC(=O)c1cc(NC(=S)N2CCN(C(=O)C3CCCO3)CC2)cc(C(=O)OC)c1", "note": "(stereo not given)", "inhibition": "-0.88% (inactive)"}, {"molecule": "Cc1ccc(Oc2ccc(OCC(=O)NC(C)C(=O)O)cc2)cc1", "note": "(stereo not given)", "inhibition": "12.1% (inactive)"}, {"molecule": "COc1ccc(NC(=O)CSc2nnc(-c3ccccc3C)n2C)cc1", "inhibition": "27.4% (active)"}, {"molecule": "CCOc1ccccc1OCC(=O)Nc1nnc(C)s1", "inhibition": "0.54% (inactive)"}, {"molecule": "O=C(O)CC1=C(Nc2ccccc2)C(=O)N(c2ccccc2)C1c1ccc(F)cc1", "note": "(stereo not given)", "inhibition": "-3.54% (inactive)"}, {"molecule": "CCC1CCc2[nH]nc(C(=O)O)c2C1", "note": "(stereo not given)", "inhibition": "7.24% (inactive)"}, {"molecule": "CCCCOc1ccc(CC(=O)NCC(=O)O)cc1", "inhibition": "3.76% (inactive)"}, {"molecule": "Cc1cc(C(=O)Nc2sc3c(c2C#N)CCC3)no1", "inhibition": "23.7% (active)"}, {"molecule": "NC(=O)N/N=C/c1ccccc1OC(=O)c1ccccc1Br", "inhibition": "0.59% (inactive)"}, {"molecule": "NC(=O)CSc1nc2scc(-c3ccco3)c2c(=O)n1-c1ccccc1", "inhibition": "18% (inactive)"}, {"molecule": "Cc1[nH][nH]c(=O)c1C(c1ccc(O)c([N+](=O)[O-])c1)c1c(C)[nH][nH]c1=O", "inhibition": "14% (inactive)"}, {"molecule": "CCCCCOc1ccccc1C(=O)NCCC(=O)O", "inhibition": "0.09% (inactive)"}, {"molecule": "Nc1nnc(CC(=O)N/N=C/c2ccc([N+](=O)[O-])cc2)s1", "inhibition": "9.02% (inactive)"}, {"molecule": "O=C(Nc1ccc(-n2nncc2-c2ccco2)cc1)c1cccc(F)c1", "inhibition": "1.93% (inactive)"}, {"molecule": "CCN1CCN(CC(=O)N/N=C/c2ccc(F)cc2F)CC1", "inhibition": "15.6% (inactive)"}, {"molecule": "O=C(NNC(=O)c1ccccc1Br)c1ccccc1Cl", "inhibition": "5.77% (inactive)"}, {"molecule": "Cc1ccsc1/C=N/NC(=O)c1ccc([N+](=O)[O-])cc1", "inhibition": "4% (inactive)"}, {"molecule": "CC(Oc1cc(F)ccc1[N+](=O)[O-])C(=O)N(C)CC(=O)Nc1ccccc1C(F)(F)F", "note": "(stereo not given)", "inhibition": "7.16% (inactive)"}, {"molecule": "Cc1ccc(S(=O)(=O)N(C)C)cc1NC(=O)COC(=O)c1sc2cc(Cl)ccc2c1Cl", "inhibition": "-0.59% (inactive)"}, {"molecule": "Nc1nc(COc2ccc3ccccc3c2)cs1", "inhibition": "-0.25% (inactive)"}, {"molecule": "Cc1cc(C)nc(N/N=C/c2ccccc2OCc2ccc(Br)cc2)n1", "inhibition": "1.44% (inactive)"}, {"molecule": "CCOc1ccc(/C=C2\\SC(=S)NC2=O)cc1OC", "inhibition": "17.4% (inactive)"}]}]}
